Data taken from PubChem BioAssay (NCATS).
Results filed as inconclusive are left out. A call without a number means that no potency is given here. Calls of active or inactive are those of the source. Calls come from the whole dose curve; as a rule, active = well fitted inhibition curve with a large enough effect; inconclusive = small, poorly fitted or top-dose-only effect; inactive = flat fitted curve, though single readings scatter.

Legend:
[1] = target: Glutathione peroxidase 1 (Homo sapiens) (UniProt P07203); test: Primary qHTS Assay for Inhibitors of Recombinant Selenoprotein Glutathione Peroxidase 1 (GPX1) (AID 1845191); settings: recombinant GPX1, GR-coupled NADPH fluorescence, 15 min; series mostly up to 48.8 µM
Sequence of Glutathione peroxidase 1 (Homo sapiens) (P07203 whole entry, looked up): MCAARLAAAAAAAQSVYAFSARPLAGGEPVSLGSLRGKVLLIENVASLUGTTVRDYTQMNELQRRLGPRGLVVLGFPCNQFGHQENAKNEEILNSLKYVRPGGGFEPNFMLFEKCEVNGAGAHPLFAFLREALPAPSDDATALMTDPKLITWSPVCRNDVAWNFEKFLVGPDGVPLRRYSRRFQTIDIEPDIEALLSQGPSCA
Method in brief: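 10 nM GPX1 + cpd, 30 min RT; start w/ 1 mM GSH, 0.5 mM cumene hydroperoxide, 0.5 mM NADPH, 100 nM GR, 0.01% BSA; buffer 50 mM Tris-HCl pH 7.5, 2 mM EDTA, 150 mM NaCl; Fl 340/450, 0 & 15 min.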

[2] = target: Phospholipid hydroperoxide glutathione peroxidase GPX4 (Homo sapiens) (UniProt P36969); test: Primary qHTS Assay for Inhibitors of Recombinant Selenoprotein Glutathione Peroxidase 4 (GPX4) (AID 1845192); settings: recombinant GPX4, GR-coupled NADPH fluorescence, 15 min; series mostly up to 50 µM
Sequence of Phospholipid hydroperoxide glutathione peroxidase GPX4 (Homo sapiens) (P36969 whole entry, looked up): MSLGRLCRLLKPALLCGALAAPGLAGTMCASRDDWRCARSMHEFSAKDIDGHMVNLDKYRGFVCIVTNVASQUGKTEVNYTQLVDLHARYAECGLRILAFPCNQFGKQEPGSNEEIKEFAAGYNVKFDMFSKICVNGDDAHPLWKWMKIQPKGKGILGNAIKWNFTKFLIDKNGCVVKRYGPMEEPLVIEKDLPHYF
Method in brief: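 NADPH consumption, followed by fluorescence at 340/450 nm between 0 and 15 min, reports GPX4 activity via coupled glutathione reductase (100 nM). Enzyme 200 nM was pre-exposed to compound 30 min; 0.5 mM cumene hydroperoxide and 1 mM GSH served as substrates.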
Note: nearly all actives have a fitted effect of over 65% in size.
Potency is the fitted concentration of half-maximal effect.

SMILES	Potency [1]	Potency [2]
CCC(=O)Oc1ccc2c(c1)CC[C@@H]1[C@@H]2CC[C@@]2(C)[C@H]1C[C@@H](OC(=O)CC)[C@@H]2OC(=O)CC	inactive	inactive
CC[N+]1(CC)CCC(=C(c2ccccc2)c2ccccc2)C1C (centres undefined)	inactive	inactive
CO[C@@H]1[C@@H](O[C@@H]2O[C@H](C)[C@@H](O[C@H]3C[C@@](C)(O)[C@@H](O)[C@H](C)O3)[C@H](N(C)C)[C@H]2O)[C@@H](CC=O)C[C@@H](C)[C@@H](O[C@@H]2CC[C@H](N(C)C)[C@@H](C)O2)/C=C/C=C/C[C@@H](C)OC(=O)C[C@H]1OC(C)=O	–	inactive
CC1CCCCN1CCCOC(=O)c1ccc(OC2CCCCC2)cc1 (centres undefined)	inactive	inactive
CC(=O)O[C@@H]1C(=O)O[C@@H]2[C@H]1OC(=O)[C@@H]2OC(C)=O	inactive	inactive
CNC(=O)c1cnn(-c2nc(N)c3ncn([C@@H]4O[C@H](CO)[C@@H](O)[C@H]4O)c3n2)c1	inactive	inactive
O=C(c1ccccc1)c1ccccc1	inactive	inactive
CCCN(CCC)C(=O)C(CCC(=O)OCCCN1CCN(CCOC(=O)Cc2c(C)n(C(=O)c3ccc(Cl)cc3)c3ccc(OC)cc23)CC1)NC(=O)c1ccccc1 (centres undefined)	inactive	inactive
CC(=O)CC/C=C(\C)CC/C=C(\C)CC/C=C(\C)CCC=C(C)C	inactive	inactive
OC(CCCN1CCCCC1)(c1ccccc1)c1ccccc1	inactive	inactive
N#CSCC(=O)O	–	inactive
CO[C@]1(NC(=O)CSC(F)F)C(=O)N2C(C(=O)O)=C(CSc3nnnn3CCO)CO[C@H]21	inactive	inactive
CO/N=C(/C(=O)N[C@@H]1C(=O)N2C(C(=O)O)=C(Cn3nnc(C)n3)CS[C@H]12)c1csc(N)n1	14.3 µM (active)	inactive
CC(C)C(=O)Nc1cccc(C2CN3CCSC3=N2)c1 (centres undefined)	–	inactive
O=C(OCC(O)CO)c1ccccc1Nc1ccnc2c(C(F)(F)F)cccc12 (centres undefined)	inactive	inactive
NS(=O)(=O)c1cc(C(=O)NN2C[C@H]3[C@H]4CCC(C4)[C@H]3C2)ccc1Cl	–	inactive
O=C(CCC1CCN(Cc2ccccc2)CC1)c1ccc2c(c1)NCCCC2	inactive	inactive
CCc1cc(S(=O)(=O)O)c2cc(C(C)C)cccc1-2	inactive	inactive

SMILES	Potency [1]	Potency [2]
CCC[C@H](N[C@@H](C)C(=O)N1[C@H](C(=O)O)C[C@@H]2CCCC[C@@H]21)C(=O)OCC	–	inactive
C1N2CN3CN1CN(C2)C3	–	inactive
CCOC(=O)OCC/C(SC(=O)OCC)=C(\C)N(C=O)Cc1cnc(C)nc1N	inactive	inactive
CCNC(=O)NCCCOc1cccc(CN2CCCCC2)c1	inactive	inactive
CC(C)C[C@@H]1[C@H](c2ccccc2)OC(=O)N1CCCN1CCCCCC1	–	inactive
N=C(N)c1ccc(OCCCOc2ccc(C(=N)N)cc2)cc1	inactive	inactive
COc1c(N2C[C@@H]3CCCN[C@@H]3C2)c(F)cc2c(=O)c(C(=O)O)cn(C3CC3)c12	14.3 µM (active)	11.2 µM (active)
CCC(CN)=C(c1ccccc1)c1ccccc1	inactive	inactive
COc1ccc2c(c1)c(CC(=O)OC/C=C(\C)CC/C=C(\C)CCC=C(C)C)c(C)n2C(=O)c1ccc(Cl)cc1	–	inactive
O=C(O)CNC(=O)CNC(=O)CNC(=O)CSC(=O)c1ccccc1	inactive	inactive
CCOC(=O)[C@H](CCc1ccccc1)N[C@@H](C)C(=O)N(CC(=O)O)C1Cc2ccccc2C1	inactive	inactive
C/C(=C(/OCCOc1ccc(Cl)cc1)c1ccc(Cl)cc1Cl)n1ccnc1	inactive	inactive
O=C(O)CCC(=O)OC[C@@H](NC(=O)C(Cl)Cl)[C@H](O)c1ccc([N+](=O)[O-])cc1	inactive	inactive
CN1CCC(N(Cc2cccs2)c2ccccc2)CC1	inactive	inactive
O=C(CCCCCCCCC#CI)Oc1ccccc1	inactive	inactive
OCCOCCN1CCN(C(c2ccccc2)c2ccc(Cl)cc2)CC1 (centres undefined)	inactive	inactive
CNC[C@H](O)[C@@H](O)[C@H](O)[C@H](O)CO	inactive	inactive
CCC(=O)O[C@]1(C(=O)COC)[C@@H](C)C[C@H]2[C@@H]3CCC4=CC(=O)C=C[C@]4(C)C3(F)[C@@H](O)C[C@@]21C (some centres undefined)	inactive	inactive
